Reference: PubChem BioAssay (NCI)
This is part of a sample that, as a whole, favours compounds with a hit. Of some 83,000 tested, about 20% had one in any assay.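 Negative percent growth values reflect cell death: -40 means 40% of the cells present at the start died, and -100 means all died.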

How the values were obtained:
Assay in all cases: NCI-60 one-dose screen, 48 h (100 = growth as untreated, 0 = no growth, -100 = all killed); active = growth percent below 10; inactive = the rest
[1] = system: SR leukemia; conditions: 10 µM unless noted
[2] = system: RPMI-8226 leukemia; conditions: 10 µM
[3] = system: OVCAR-8 ovarian; conditions: 10 µM unless noted
[4] = system: OVCAR-5 ovarian; conditions: 10 µM unless noted
[5] = system: SK-OV-3 ovarian; conditions: 10 µM
[6] = system: IGROV1 ovarian; conditions: 10 µM unless noted
[7] = system: OVCAR-3 ovarian; conditions: 10 µM unless noted
[8] = system: NCI/ADR-RES ovarian; conditions: 10 µM unless noted
[9] = system: T-47D breast; conditions: 10 µM
[10] = system: BT-549 breast; conditions: 10 µM unless noted
[11] = system: MDA-MB-435 melanoma; conditions: 10 µM unless noted
[12] = system: SW-620 colon; conditions: 10 µM unless noted
[13] = system: MCF7 breast; conditions: 10 µM unless noted
[14] = system: HCT-116 colon; conditions: 10 µM unless noted
[15] = system: HCC-2998 colon; conditions: 10 µM unless noted
[16] = system: KM12 colon; conditions: 10 µM unless noted
[17] = system: HS 578T breast; conditions: 10 µM unless noted
[18] = system: OVCAR-4 ovarian; conditions: 10 µM unless noted

Measured: growth

CCOC(=O)c1cn2c3c(cc(F)cc3c1=O)C(CC)c1ccccc1C2 (stereo not drawn)
inactive: [1] 66.2% | [2] 64.2% | [3] 95.9% | [4] 104% | [5] 104% | [6] 93.1% | [7] 92.9% | [8] 91.2% | [9] 93.1% | [10] 96.7% | [11] 93.9% | [12] 107% | [13] 90.3% | [14] 102% | [15] 93.7% | [16] 102%

COc1ccc(-c2nc3sc(C)nn3c2-c2nc3cc(C)c(C)cc3[nH]2)cc1
inactive: [1] 76.6% | [2] 83.3% | [3] 89.6% | [4] 103% | [5] 99.5% | [6] 98.4% | [7] 104% | [8] 86.6% | [9] 95.4% | [10] 96.5% | [11] 95.6% | [12] 98.5% | [13] 88.6% | [14] 97.5% | [15] 106%

COc1nc2c(cc1S(=O)(=O)c1ccccc1)CCc1c-2cnn1-c1ccccc1Cl
inactive: [1] 37.9% | [2] 56.8% | [3] 59.8% | [4] 70.6% | [5] 85.7% | [6] 77.1% | [7] 70.8% | [17] 68.4% | [9] 26.5% | [10] 51.8% | [11] 65.7% | [12] 79.1% | [13] 42.2% | [14] 48.4% | [15] 77.7% | [16] 49.7%

O=C1NC(=O)C(CSc2ccccc2)(c2ccccc2)N1 (stereo not drawn)
inactive: [1] 89.9% | [2] 100% | [3] 99.3% | [4] 107% | [5] 101% | [6] 80.4% | [7] 124% | [17] 106% | [8] 99.9% | [9] 93.4% | [10] 100% | [11] 112% | [12] 106% | [13] 101% | [14] 102% | [15] 96.4% | [16] 113%

CSc1nnc(-c2sc3nnc(-c4ccccc4)c(-c4ccccc4)c3c2O)o1
inactive: [1] 62.5% | [2] 67.2% | [3] 85.8% | [4] 101% | [5] 85.5% | [7] 86.8% | [17] 98.4% | [9] 75% | [10] 74.1% | [11] 88.4% | [12] 92.5% | [13] 83.5% | [14] 60.9% | [16] 72.9%

O=C1OCC2=C1C(c1ccc3c(c1)OCO3)CC(=O)N2c1cccc(Cl)c1 (stereo not drawn)
inactive: [1] 98.6% | [2] 90.1% | [3] 102% | [18] 93.5% | [5] 97.5% | [6] 104% | [7] 109% | [17] 94.5% | [8] 98.9% | [9] 103% | [10] 126% | [11] 100% | [12] 105% | [14] 114% | [16] 101%
